Measured values reported in PubChem BioAssay AID2716 (Broad Institute, 2010).
Out of some 320,000 compounds screened, about 3,300 (1%) were called active.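 The calls were made as follows: active = every valid replicate shows activation above 250% relative to neutral control wells; inactive = the rest, any valid replicate at or below 250%.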 Only a selection was taken, and actives are over-represented in it overall.

Assay: restored growth of temperature-sensitive Mot1-301 yeast – S. cerevisiae, ATP luminescence, 38.5C, SUMOylation pathway inhibitor project, primary screen (AID 2716);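 also: OY570 slx delta 5 strain wells were the positive control but not used for scaling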
Settings: S. cerevisiae Mot1-301 growth rescue, at 18.8 µM, stronger effect = higher value, percent above DMSO median, 100 means doubled

SMILES | growth rescue
Cc1cc(C)n2nc(SCC(=O)NC(=O)NCc3ccco3)nc2n1 | 6.86% (inactive)
CCc1ccccc1NC(=O)CN(C)S(=O)(=O)c1ccc2c(c1)c(=O)n(C)c(=O)n2C | 30% (inactive)
O=S(=O)(Nc1ncnc2sccc12)c1cccc(F)c1 | 5.08% (inactive)
COc1ccc(N2CCN(C3CC(=O)N(c4ccc5c(c4)OCCO5)C3=O)CC2)cc1 (centres undefined) | 21.5% (inactive)
Cc1ccc2c(c1)C(O)(CC(=O)c1cccc(-n3cccc3)c1)C(=O)N2 (centres undefined) | -2.84% (inactive)
COC(=O)C1CCN(CC(N)=O)CC1 | -5.03% (inactive)
O=C(OCC(=O)N1CCOCC1)c1ccc(N2CCOCC2)c([N+](=O)[O-])c1 | 15.5% (inactive)
COc1ccc(OC)c(C(=O)NC(CC(N)=O)c2ccc(N3CCC(N4CCCCC4)CC3)c([N+](=O)[O-])c2)c1 (centres undefined) | -11.8% (inactive)
CCCC1(C(=O)OCC)NC(c2ccc(N(C)C)cc2)C2C(=O)N(c3ccc4c(c3)OCCO4)C(=O)C21 (centres undefined) | -0.477% (inactive)
CC(C)n1c(NCc2c[nH]c3ccccc23)nc2ccccc21 | 5.8% (inactive)
COc1cccc(OC)c1C(=O)Nc1ccc(Cc2ccncc2)cc1 | 12.2% (inactive)
CC(C)c1ccc(S(=O)(=O)NC2CCCC2)cc1 | 306% (inactive)
COc1ccc(N2C(=O)C(CC(=O)Nc3ccc(F)cc3)N(CCc3cccs3)C2=O)cc1 (centres undefined) | 700% (active)
CC(C)CCNC(=O)c1cccnc1Sc1ccccc1 | 2.14% (inactive)
O=C(CSCc1ccc(Cl)cc1)N1CCCCC1 | 1570% (active)
COc1cccc(CNCc2ccc3c(c2)OCO3)c1 | -12.1% (inactive)
CC(C)CC(=O)Nc1nnc(S(=O)(=O)N(C)c2ccc(Cl)cc2)s1 | -15.6% (inactive)
COc1ccc(OCCCC(=O)Oc2ccc(OC)cc2)cc1 | -3.53% (inactive)
CCOC(=O)c1c(S(=O)(=O)Nc2cccc(Cl)c2)c(C)n(C)c1C | -7.89% (inactive)
COc1ccc(F)cc1S(=O)(=O)NCC(c1ccc2c(c1)OCO2)N1CCN(C)CC1 (centres undefined) | 72.2% (inactive)
COC(=O)Cc1ccc(OC(=O)C2CCN(S(=O)(=O)c3ccc(OC)c(OC)c3)CC2)cc1 | -14.9% (inactive)
CN(C)CCCN(Cc1cc2cc3c(cc2[nH]c1=O)OCCO3)C(=O)NC1CCCCC1 | 4.3% (inactive)
Cc1ccc(C(c2sc3nc(C)nn3c2O)N2CCN(c3ccccc3)CC2)cc1 (centres undefined) | 6.75% (inactive)

SMILES | growth rescue
O=C(c1ccc(F)cc1)c1c[nH]c(C(=O)NCc2cccnc2)c1 | -16% (inactive)
CC(C)c1cc(C(=O)N/N=C/c2ccoc2)c(O)c(C(C)C)c1 | 2.88% (inactive)
O=C(Cc1ccccc1Cl)N1CCOCC1 | 9.61% (inactive)
CO/N=C(/CS(=O)(=O)c1ccc(Br)cc1)c1ccc(OC)cc1 | -7.59% (inactive)
O=C(O)CSC(NC(=O)c1cccnc1)(C(F)(F)F)C(F)(F)F | -13.2% (inactive)
COC(=O)c1ccc(C(NC(=O)OCc2ccccc2)/C(F)=C/[C@@H](C)C(=O)O)cc1 (some centres undefined) | -2.48% (inactive)
Cc1ccc(N(C(=O)Cc2cccs2)C(C(=O)NCC2CCCO2)c2ccncc2)cc1 (centres undefined) | 5.34% (inactive)
COc1ccc(OC)c(CNC(=O)c2cc(=O)[nH]c3ccc(S(=O)(=O)N4CCCC4)cc23)c1 | 46.7% (inactive)
COc1ccc(C(=O)OCC(=O)c2ccc(C)c(S(=O)(=O)N3CCOCC3)c2)cc1OC | 625% (active)
CSc1ncnc2sc(C)c(C)c12 | -17.7% (inactive)
O=C1CCCC2=C1C(c1cccs1)n1nc(SCc3ccccc3)nc1N2 (centres undefined) | 10.5% (inactive)
O=[N+]([O-])/C=C/c1ccc2c(ccn2Cc2ccccc2)c1 | 436% (active)
COc1ccc(C(C(=O)NC2CCCCC2)N(C(=O)c2snc(C(N)=O)c2N)c2ccccc2OC)cc1 (centres undefined) | -0.518% (inactive)
Cc1onc(-c2ccccc2Cl)c1C(=O)OCC(=O)c1ccccc1 | -4.82% (inactive)
O=C1CC2(CCN(C(=O)COc3ccc(F)cc3)CC2)Oc2ccccc21 | 269% (active)
COc1cccc(CN(C)CC2CCCN(CCc3ccc(Cl)cc3)C2)c1OC (centres undefined) | 535% (active)
O=S(=O)(NCC1OCCc2ccccc21)c1ccccc1 (centres undefined) | -12.3% (inactive)
O=C(COc1ccccc1[N+](=O)[O-])NC1CC1 | 1.86% (inactive)
Cc1ccc(NC(=O)N2CCC(O)(c3cccnc3)CC2)cc1 | 356% (active)
Cc1cc(=O)oc2c1c(C)nn2-c1ccc(Cl)cc1 | -9.75% (inactive)
Cc1ccccc1OCCC(=O)Nc1c(C)n(C)n(-c2ccccc2)c1=O | -23.7% (inactive)
CCC(C)(C)NC(=O)C(c1ccc(OC)cc1)N(C(=O)CCC(=O)Nc1cc(C)on1)c1ccc(OC)cc1OC (centres undefined) | -19.3% (inactive)
CC(C)C(NC(=O)c1ccc(Cl)cc1)C(=O)O (centres undefined) | 5.56% (inactive)

SMILES | growth rescue
CCN1CCCC1CNC(=O)Cn1cnc2ccc(S(=O)(=O)N3CCC(C)CC3)cc2c1=O (centres undefined) | 572% (active)
COc1cccc(CNC(=O)Cn2c(=O)oc3cc(S(=O)(=O)N4CCCCC4)ccc32)c1 | 4.01% (inactive)
Cc1cccc(C)c1NC(=O)C(Cl)C(=O)c1ccccc1 (centres undefined) | 474% (active)
CCOC(=O)C1CCCN(C(=O)c2ccc(C)c(S(=O)(=O)N3CCCCC3)c2)C1 (centres undefined) | -5.7% (inactive)
Cc1cc(C(=O)N/N=C\C(Br)=C\c2ccccc2)c(C)o1 | 558% (active)
Cn1cc([N+](=O)[O-])c(C(=O)Nc2ccc3c(c2)OCCO3)n1 | -2.5% (inactive)
COc1cccc(N(CC(=O)NCc2ccccc2)C(=O)CCC(=O)Nc2nccs2)c1 | -6.15% (inactive)
COc1cc(NC(=O)C2=CC(c3ccco3)=NS(=O)(=O)N2C)cc(OC)c1OC | 446% (active)
Cc1nn(CCOc2ccccc2)c(=O)n1-c1ccccc1F | 1160% (active)
CCc1ccccc1NC1c2ccccc2C(=O)N1c1cccnc1 (centres undefined) | 462% (active)
S=C(c1ccc(-c2ccccc2)o1)N1CCCCC1 | 32.2% (inactive)
O=c1ccn(Cc2ccccc2Cl)cc1 | 1.62% (inactive)
CCn1cc(CN2CCN(CC(C)(C)C)C(CCO)C2)c2ccccc21 (centres undefined) | 2.63% (inactive)
Cc1nnc(NC(=O)Cn2c(=O)sc3ccccc32)s1 | 0.0426% (inactive)
COC(=O)c1c(C)cc(O)c(C)c1O | 2.55% (inactive)
Cc1cc(C)cc(Oc2c(C(F)(F)F)oc3cc(OCC(=O)O)ccc3c2=O)c1 | -7.69% (inactive)
Nc1cc(N)nc(SCc2cccc(F)c2)n1 | 35.9% (inactive)
COc1ccc(-c2ccc(CCC(=O)O)n2NC(=O)c2ccc(C(C)(C)C)cc2)cc1 | -8.8% (inactive)
O=C(Cn1c(=O)sc2ccccc21)Nc1ccc2c(c1)OCCO2 | 284% (active)
CCOC(=O)c1cc(C(=O)Nc2ccc(S(=O)(=O)Nc3ccc(OC)cc3)cc2)nn1C | 1.95% (inactive)
Cc1cccc(N(CC(=O)Nc2ccc(-c3nc4ccc(C)cc4s3)cc2)S(C)(=O)=O)c1 | -4.14% (inactive)
Cc1ccc(C(=O)N/C(=C\c2ccc(F)cc2)C(=O)NCCN2CCOCC2)cc1 | 49.4% (inactive)
Cc1ccc(C)c(S(=O)(=O)N2CCN(c3ncnc4sccc34)CC2)c1 | -2.33% (inactive)

SMILES | growth rescue
Cc1ccc(CC2CC(=O)N(c3ccc4c(c3)OCCO4)C2=O)cc1 (centres undefined) | 1800% (active)
C[C@H](CO)N1C[C@H](C)[C@H](CN(C)CC2CC2)Oc2ccc(NC(=O)CCN3CCOCC3)cc2C1=O | -13.9% (inactive)
O=C(c1c(F)cccc1F)N1CCN(S(=O)(=O)c2ccc3c(c2)OCCO3)CC1 | 3.47% (inactive)
O=C(COc1cccc2c1CCNC2=O)NC1CCCCC1 | -3.62% (inactive)
O=C(c1ccc(F)cc1)n1c(=S)nc2ccccn21 | -34.1% (inactive)
Cc1ccc(S(=O)(=O)N(C)C)cc1NC(=O)COC(=O)C1COc2ccccc2O1 (centres undefined) | -1.18% (inactive)
CCC1(CC)NC(=O)N(CC(=O)OCC(=O)NC(=O)c2ccccc2)C1=O | 663% (active)
COc1cc(CO)ccc1OCC(=O)Nc1cccc2ccccc12 | 314% (active)
Cc1cccc(C)c1NC(=O)C(c1ccccc1)N1CC(=O)Nc2ccccc21 (centres undefined) | 8.11% (inactive)
CC(C)c1cc(C(=O)N/N=C/C(Br)=C/c2ccccc2)n[nH]1 | 457% (active)
C/C(=N\NC(=O)C1(C)CC1(Br)Br)c1ccc(C)cc1C (centres undefined) | 8.98% (inactive)
CCCCn1c(SCC(=O)NCCc2ccc(OC)c(OC)c2)nc2c1c(=O)n(C)c(=O)n2C | -22.4% (inactive)
Cc1nccn1CCC1CCCCN1C(=O)CCc1nnc(-c2ccsc2)o1 (centres undefined) | -11.6% (inactive)
CCc1cc2c(=O)c(-c3ccon3)c(N)oc2cc1OC | -11.8% (inactive)
CCN(CC)C(=O)C(=O)Nc1cccc(Br)c1 | 1.06% (inactive)
COc1ccc(OC)c2c(N)c(C#N)c(C(F)(F)C(F)(F)F)nc12 | 790% (active)
CCc1cc(-c2nnc(SCC(=O)NC3CC3)n2C)cs1 | -5.06% (inactive)
COc1ccccc1-c1c(C#N)c(N)nc2c1CCC2 | -0.44% (inactive)
COc1cccc(NC(=O)COc2cccnc2[N+](=O)[O-])c1 | 8.97% (inactive)
Cc1ccc(S(=O)(=O)CCC(=O)OCc2ccccc2)cc1 | -4.25% (inactive)
